Test [1] deals with Phospholipid hydroperoxide glutathione peroxidase GPX4 (Homo sapiens) (UniProt P36969). In words: Primary qHTS Assay for Inhibitors of Recombinant Selenoprotein Glutathione Peroxidase 4 (GPX4) (AID 1845192). For activity change, negative = inhibition: series mostly up to about 50 µM; % is set by controls: 0 for no effect and ±100 for the full control effect. Note: nearly all actives have a fitted effect of over 65% in size. Note: potency is the fitted concentration of half-maximal effect. The method in brief: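 GR-coupled assay: recombinant GPX4 preincubated 30 min with compound at room temperature; final 200 nM GPX4, 1 mM GSH, 0.5 mM cumene hydroperoxide, 0.5 mM NADPH, 100 nM GR, 0.01% BSA, pH 7.5 Tris. NADPH fluorescence (340/450 nm) read at 0 and 15 min.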
Phospholipid hydroperoxide glutathione peroxidase GPX4 (Homo sapiens), sequence (P36969 whole entry, looked up): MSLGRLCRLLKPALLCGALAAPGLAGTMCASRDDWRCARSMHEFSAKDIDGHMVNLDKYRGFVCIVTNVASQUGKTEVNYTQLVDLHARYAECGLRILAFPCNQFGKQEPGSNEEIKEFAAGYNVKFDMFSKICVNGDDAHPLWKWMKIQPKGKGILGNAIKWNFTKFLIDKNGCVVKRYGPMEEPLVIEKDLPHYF
(In qHTS, concentration-response curves come from the screen itself.)

The target of test [2] is Luciferin 4-monooxygenase (Photinus pyralis) (UniProt P08659). In words: Primary firefly luciferase (FLuc) qHTS assay for identification of artifact compounds. (AID 1845220).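 For activity change, negative = inhibition: series mostly up to about 54 µM; plate controls were DMSO vehicle for no effect and no enzyme for full effect.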 Note: nearly all actives have a fitted effect of over 60% in size. The procedure, abridged: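 D-luciferin and ATP (10 uM each, final) in Tris acetate buffer pH 7.6 were incubated with compounds for 15 min at room temperature. The reaction was started with 10 nM Photinus pyralis luciferase and luminescence read after 5 min. Percent inhibition was fitted to a 4-parameter Hill equation.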

Test [3] in a line: Primary fluorescence-based thiol-reactive (MSTI) qHTS assay for identification of artifact compounds. (AID 1845221).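 For activity change, negative = thiol reactive: series mostly up to about 54 µM; thiol-reactive compounds lower the probe fluorescence signal.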 Note: nearly all actives have a fitted effect of over 65% in size. Note: potency is the fitted concentration of half-maximal effect. The method in brief:
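MSTI probe at 4 uM final in 2% DMSO/PBS pH 7.4; compounds, 1 h at room temperature in dark. Fluorescence Ex/Em 525/598 nm, normalised to Acetyl-MSTI and MSTI, fitted to 4-parameter Hill.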

Test [4] relates to Nanoluciferase (engineered Oplophorus gracilirostris luciferase). Briefly: Primary Nanoluciferase (NLuc) qHTS assay for identification of artifact compounds. (AID 1845222).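 Note: series mostly up to about 54 µM; 0% = DMSO and -100% = no enzyme.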 The method in brief: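 Diluted conditioned medium from NLuc-expressing S16 cells treated with compounds for 15 min at room temperature, then Nano-Glo substrate added; luminescence read after 5 min. Percent inhibition versus no-enzyme and DMSO controls fitted to 4-parameter Hill equation.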

Test [5] can be described thus: Primary redox qHTS assay for identification of artifact compounds. (AID 1845223).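 Note: 0% = DMSO and 100% = reference compound.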 The method in brief:
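Amplex Red (25 uM) and HRP (250 mU/mL) in HBSS, with compounds for 15 min, then 250 uM DTT for 30 min, room temperature, dark. Fluorescence 525/598 nm read; normalized to DMSO and 10 uM DA3003; Hill fit.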

The target of test [6] is Cytochrome P450 3A4 (Homo sapiens) (UniProt P08684). Briefly: qHTS for inhibitors of CYP3A4 against the NCATS DSHEA and TCM libraries (AID 1919971).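 Note: % is set by controls: 0 for no effect and ±100 for the full control effect; inhibition lowers luminescence from luciferin made by CYP3A4.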 The method in brief: (§1)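 Light output from converted D-luciferin reports remaining CYP activity. Compounds preincubate with enzyme and substrate for 15 min; NADPH regeneration (1x final) runs the reaction for 30-45 min.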
Cytochrome P450 3A4 (Homo sapiens), sequence (P08684 whole entry, looked up): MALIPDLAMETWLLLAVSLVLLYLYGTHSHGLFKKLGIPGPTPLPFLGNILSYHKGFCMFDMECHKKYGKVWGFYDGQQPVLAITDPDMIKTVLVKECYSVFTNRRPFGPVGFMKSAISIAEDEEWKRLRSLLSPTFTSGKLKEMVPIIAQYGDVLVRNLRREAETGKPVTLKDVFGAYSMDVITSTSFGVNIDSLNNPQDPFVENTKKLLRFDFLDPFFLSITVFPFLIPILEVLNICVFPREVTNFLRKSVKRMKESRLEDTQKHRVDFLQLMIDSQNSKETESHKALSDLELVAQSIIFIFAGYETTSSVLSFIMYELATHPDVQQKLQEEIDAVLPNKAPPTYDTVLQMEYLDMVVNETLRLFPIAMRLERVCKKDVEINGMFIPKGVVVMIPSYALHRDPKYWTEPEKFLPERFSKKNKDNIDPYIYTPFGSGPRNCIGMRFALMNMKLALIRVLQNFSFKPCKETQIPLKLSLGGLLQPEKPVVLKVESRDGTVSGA
The target of test [7] is Cytochrome P450 2D6 (Homo sapiens) (UniProt P10635). Briefly: qHTS for inhibitors of CYP2D6 against the NCATS DSHEA and TCM libraries (AID 1919972). Note: % is set by controls: 0 for no effect and ±100 for the full control effect. The method in brief: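 Steps: enzyme plus luciferin substrate dispensed; test substances pinned; 15 min RT; 1x NADPH regenerating solution added, 30–45 min RT protected from light; detection reagent, 30 min RT; luminescence measured. Minus-enzyme wells as background.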
Cytochrome P450 2D6 (Homo sapiens), sequence (P10635 whole entry, looked up): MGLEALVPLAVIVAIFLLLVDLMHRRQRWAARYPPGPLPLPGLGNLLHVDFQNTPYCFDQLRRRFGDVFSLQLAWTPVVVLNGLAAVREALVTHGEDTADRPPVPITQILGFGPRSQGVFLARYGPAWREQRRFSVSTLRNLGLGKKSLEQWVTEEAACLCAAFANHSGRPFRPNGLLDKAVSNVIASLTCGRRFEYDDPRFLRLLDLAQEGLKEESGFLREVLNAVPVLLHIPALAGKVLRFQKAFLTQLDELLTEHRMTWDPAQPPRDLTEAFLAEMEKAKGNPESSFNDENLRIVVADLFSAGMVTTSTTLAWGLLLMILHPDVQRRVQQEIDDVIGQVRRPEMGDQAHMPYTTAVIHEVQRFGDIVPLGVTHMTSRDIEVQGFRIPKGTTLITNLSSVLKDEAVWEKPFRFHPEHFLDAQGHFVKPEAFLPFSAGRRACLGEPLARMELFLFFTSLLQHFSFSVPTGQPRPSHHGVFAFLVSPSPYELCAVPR

For test [8], the target named is Cytochrome P450 2C9 (Homo sapiens) (UniProt P11712). Briefly: qHTS for inhibitors of CYP2C9 against the NCATS DSHEA and TCM libraries (AID 1919973).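 Note: luminogenic pro-luciferin CYP2C9 substrate turned into luciferin with NADPH regeneration; series mostly up to about 34 µM; % is set by controls: 0 for no effect and ±100 for the full control effect.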 The method in brief:
as §1

Values without a mark were called inactive. Results filed as inconclusive are left out. Active and inactive are the calls of the source. Calls come from the whole dose curve; as a rule, active = well fitted curve in the direction sought with a large enough effect; inconclusive = small, poorly fitted or top-dose-only effect, or another doubt; inactive = no such curve, though single readings can be large; an effect the other way counts as inactive or inconclusive.

Cytochrome P450 2C9 (Homo sapiens), sequence (P11712 whole entry, looked up): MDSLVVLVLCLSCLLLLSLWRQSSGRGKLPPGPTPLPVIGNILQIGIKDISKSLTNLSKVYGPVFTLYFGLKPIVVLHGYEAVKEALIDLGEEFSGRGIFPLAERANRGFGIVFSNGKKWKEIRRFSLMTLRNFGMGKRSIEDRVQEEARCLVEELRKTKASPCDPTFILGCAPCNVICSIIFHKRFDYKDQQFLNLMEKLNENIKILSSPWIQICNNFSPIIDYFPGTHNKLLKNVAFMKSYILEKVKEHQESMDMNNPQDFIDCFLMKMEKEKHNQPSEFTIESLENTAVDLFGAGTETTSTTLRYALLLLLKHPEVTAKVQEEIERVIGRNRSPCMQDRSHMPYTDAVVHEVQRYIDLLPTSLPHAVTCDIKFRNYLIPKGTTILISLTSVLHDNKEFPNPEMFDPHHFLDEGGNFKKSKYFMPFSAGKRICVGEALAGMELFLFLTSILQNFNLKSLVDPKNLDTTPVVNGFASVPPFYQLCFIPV

As to `CC(Nc1ncnc2nc[nH]c12)c1cc2cccc(Cl)c2c(=O)n1-c1ccccc1` (configuration not stated), the Potency entry in test [1], in test [2], in test [3], in test [4] and in test [5] was “inactive” throughout.
On to `Cn1nnc(-c2ccc(-c3ccc(N4C[C@H](COP(=O)(O)O)OC4=O)cc3F)cn2)n1`, for which the Potency in test [1] was 22.7 µM (active). The Potency entry in test [2], in test [3], in test [4] and in test [5] was “inactive” throughout.
With `Cc1ccc(F)cc1C(=O)Nc1ccc(C(=O)N2Cc3cccn3Cc3ccccc32)c(Cl)c1`, the Potency entry in test [1], in test [2], in test [3], in test [4] and in test [5] was “inactive” throughout.
For the molecule `CC(C)Oc1ccc(C(=O)NC(CNC(=O)CN(C)C)Cc2ccc(-c3cn4cccc(C(C)O)c4n3)cc2)cc1Cl` (configuration not stated), the Potency entry in test [1], in test [2], in test [3], in test [4] and in test [5] was “inactive” in each case.
For the molecule `CO[C@H]1O[C@@H]2O[C@]3(C)CC[C@H]4[C@H](C)CC[C@@H]([C@H]1C)[C@@]24OO3`, the Potency entry in test [1], in test [2], in test [3], in test [4] and in test [5] was “inactive” each time.
In the case of `CC(=O)OC1C(=O)C2(C)C(O)CC3OCC3(OC(C)=O)C2C(OC(=O)c2ccccc2)C2(O)CC(OC(=O)C(O)C(NC(=O)c3ccccc3)c3ccccc3)C(C)=C1C2(C)C` (configuration not stated), the Potency result in test [1], in test [2], in test [3], in test [4] and in test [5] was “inactive” each time.
`O=C(O)/C=C/c1ccc(-c2ccc(O)c(C34CC5CC(CC(C5)C3)C4)c2)cc1`: the Potency result in test [1], in test [2], in test [3], in test [4] and in test [5] was “inactive” in each case.
As to `CC(C)=CCC[C@](C)(O[C@@H]1O[C@H](CO[C@@H]2O[C@H](CO)[C@@H](O)[C@H](O)[C@H]2O)[C@@H](O)[C@H](O)[C@H]1O)C1CC[C@]2(C)[C@@H]1[C@H](O)CC1[C@@]3(C)CC[C@H](O[C@@H]4O[C@H](CO)[C@@H](O)[C@H](O)[C@H]4O[C@@H]4O[C@H](CO)[C@@H](O)[C@H](O)[C@H]4O)C(C)(C)[C@@H]3CC[C@]12C` (some centres not stated), the Potency entry in test [1] was “inactive”. The activity change, negative = inhibition in test [2] is -9.29% [at 11.6 µM]. The activity change, negative = thiol reactive in test [3] was 44.5% [at 11.5 µM]. Moreover, the activity, negative = inhibition in test [4] is 0.108% [at 11.6 µM]. Moreover, the redox activity (% of DA3003) in test [5] was 5.05% [at 11.5 µM]. For the same molecule, the call in test [6], in test [7] and in test [8] was inactive.
Take `COC(=O)N[C@H](C(=O)N1[C@@H]2CC[C@@H](C2)[C@H]1c1nc2ccc(-c3ccc4c(c3)C(F)(F)c3cc(-c5cnc([C@@H]6CCC7(CC7)N6C(=O)[C@@H](NC(=O)OC)C(C)C)[nH]5)ccc3-4)cc2[nH]1)C(C)C`: the Potency result in test [1], in test [2], in test [3], in test [4] and in test [5] was “inactive” in each case.
With `O=C(O)c1cn(C2CC2)c2cc(N3C[C@@H]4C[C@H]3CN4)c(F)cc2c1=O`, in test [1], the Potency is 10.1 µM (active). In addition, the Potency result in test [2], in test [3], in test [4] and in test [5] was “inactive” in each case.
Take `O=C1OCC(c2ccccc2)=C1Cc1ccccc1`: the Potency result in test [1], in test [2], in test [3] and in test [5] was “inactive” in each case.
As for `CC(C)(C(=O)NCC(F)(F)C(F)(F)F)C(=O)NC1C(=O)Nc2ccccc2-c2ccccc21` (configuration not stated), the Potency result in test [1], in test [2], in test [3], in test [4] and in test [5] was “inactive” throughout.
`CC(NC(=O)C(O)C(C)C)C(=O)NC1C(=O)N(C)CCc2ccccc21` (configuration not stated): the Potency entry in test [1], in test [2], in test [3], in test [4] and in test [5] was “inactive” throughout.
Consider `COc1cc2c(cc1OC)-c1[nH]nc(Nc3cccc(F)c3)c1C2`, for which the Potency entry in test [1], in test [2], in test [4] and in test [5] was “inactive” each time. In test [3], the Potency was 1.89 µM (active).
As to `COc1cccc2cc3c(c(O[C@@H]4O[C@H](CO[C@@H]5O[C@H](CO)[C@@H](O)[C@H](O)[C@H]5O)[C@@H](O)[C@H](O)[C@H]4O)c12)C(C)OC3=O` (some centres not stated), the Potency in test [1] was 9.88 µM (active). For the same molecule, the Potency result in test [2], in test [4] and in test [5] was “inactive” throughout.
On to `O=[N+]([O-])c1cn2c(n1)OCC(OCc1ccc(OC(F)(F)F)cc1)C2` (configuration not stated), for which the Potency entry in test [1], in test [2], in test [4] and in test [5] was “inactive” in each case.
Take `Cc1cc(Nc2ccc(NC(=O)c3ccc(Nc4ccnc5ccccc45)cc3)cc2)nc(N)n1`: the Potency result in test [1], in test [2], in test [4] and in test [5] was “inactive” in each case.
In the case of `C[C@@H]1C(=O)OC[C@H]2C(C(=O)O)=C[C@@H]3CC(C)(C)C[C@]312`, the Potency result in test [1], in test [2], in test [4] and in test [5] was “inactive” throughout.
In the case of `CCc1c(C)nc2c(-c3cnn(-c4cc(CO)ccn4)c3)c[nH]n2c1=O`, the Potency result in test [2], in test [4] and in test [5] was “inactive” throughout.
As to `C=C1C[C@]23C[C@H]1CC[C@H]2[C@@]1(C)CCC[C@@]2(C)C(=O)O[C@@H]([C@@H]3O)[C@@H]12`, the Potency entry in test [1], in test [3], in test [4] and in test [5] was “inactive” in each case.
For the molecule `O=C(O)C1CN(Cc2ccc(-c3nc4cc(Cc5ccccc5F)ccc4s3)c(F)c2)C1`, the activity change, negative = inhibition was 8.48% [at 9.73 µM] in test [1] and -1.19% [at 11.6 µM] in test [2]. For the same molecule, the activity, negative = inhibition in test [4] is -0.199% [at 11.6 µM]. In test [5], the redox activity (% of DA3003) is -6.07% [at 11.5 µM].
As to `C/C=C/C=C/C(=O)N1CC[C@]23c4ccccc4N[C@H]4N(C)c5cccc6c5[C@@]42CCN([C@H]6C2OC2(C)C)[C@H]13` (some centres not stated), the Potency result in test [1], in test [2], in test [4] and in test [5] was “inactive” throughout.
`Cc1cc(C)nc(NS(=O)(=O)c2ccc(NC(=S)NC(=O)COc3ccc(Br)cc3Cl)cc2)n1`: the Potency result in test [1], in test [3], in test [4] and in test [5] was “inactive” throughout.

The record behind these values is PubChem BioAssay (NCATS).
